The results in this text go back to PubChem BioAssay.

The subject of the assay is Lefty1. The experiment in a line: Lefty1 binders on small-molecule microarrays, primary screen, biochemical, small-molecule microarray, 635/667 nm fluorescence (AID 1139). To be noted: small-molecule microarray binding, fluorescence 635/667; higher = more signal.
`O=[N+]([O-])c1ccc(C[n+]2ccc3ccc(O)cc3c2)o1` came in with a composite z-score of 0.392.
Regarding `O=C1O[C@@H](c2ccccc2)[C@@H](c2ccccc2)N2[C@@H](c3ccccc3OCCO)[C@]3(C(=O)Nc4ccc(C#CC5=CCCCC5)cc43)[C@@H](C(=O)O)[C@H]12`, the composite z-score was 0.699.
Compound `CCC#CCN(Cc1ccccc1Br)[C@H](/C=C/c1ccccc1)[C@@H](O)Cc1ccccc1` came in with a composite z-score of -0.978.
`COCCOC(=O)N1C(=O)[C@@]2(c3cc(C#CC4(O)CCCCCC4)ccc31)[C@H](C(=O)N1CCCCCCC1)[C@H]1C(=O)O[C@H](c3ccccc3)[C@H](c3ccccc3)N1[C@@H]2c1ccc(O)cc1` displayed a composite z-score of 1.08.
`C[N+](C)(C)CCCCNC(=O)[C@@H]1C[C@@H]2C(=O)N3CCC[C@H]3C(=O)N2[C@@H]1c1cccc(OCCO)c1` displayed a composite z-score of 0.859.
Under `C=CCN1C(=O)[C@]2(O[C@H](CCn3cc(CCO)nn3)[C@@H]([Si](C)(C)c3ccc(OC)cc3)[C@@H]2C)c2cc(NC(=O)c3ccc(OC)cc3)ccc21` stands 1.01; under `CO[C@H]1COC(=O)[C@@H](Cc2ccccc2)NC(=O)[C@@H](C)COC(=O)CC=C[C@@H]1C`, 1.01.
As for `O=C1C2C=CC(C(O)c3ccccc3)N(n3cnnc3)C2C(=O)N1Cc1ccccc1` (configuration not stated), the composite z-score is -0.497.
Compound `C=C(COC)/C(=C/C[C@@H](OC(=O)c1ccncc1)c1ccc(OCCO)cc1)c1cc(C(=O)OC)ccc1OC` yielded a composite z-score of 0.716.
`O=C1C[C@@](C(=O)NCCN2CCOCC2)(c2ccc([N+](=O)[O-])cc2)[C@@H](c2ccc(CO)cc2)N1C1CCCCC1` came in with a composite z-score of 0.0031.
Consider `COc1ccc(NN2C(C(O)c3cc(OC)c(OC)c(OC)c3)C=CC3C(=O)N(C4CCCCC4)C(=O)C32)cc1` (configuration not stated), for which the composite z-score worked out at 0.133.
Compound `C=C(C)[C@@H]1CC=C(C(O)C2C=CC3C(=O)NC(=O)C3N2Nc2ccccn2)CC1` (some centres not stated) displayed a composite z-score of 1.75.
In turn, `O=C1OCCC/C=C\[C@H]2OC34C=CCN(CCN5CCOCC5)C(=O)[C@H]3N(CCCCCO)C(=O)[C@@H]4C12` (some centres not stated) came in with a composite z-score of -0.84.
`NC(=O)NCC#Cc1ccc2c(c1)[C@]1(C(=O)N2)[C@H](C(N)=O)[C@H]2C(=O)O[C@H](c3ccccc3)[C@H](c3ccccc3)N2[C@@H]1c1ccccc1OCCO`: the composite z-score came to 0.472.
Under `COc1ccc([Si](C)(C)[C@H]2[C@H](CCO)O[C@@]3(C(=O)N(Cc4ccccc4)c4ccc(N5C(=O)c6cccc7cccc5c67)cc43)[C@@H]2C)cc1` stands -0.297; under `CN(C)c1ccc(C(O)C2C=CC3C(=O)NC(=O)C3N2Nc2ccc(Cl)cc2Cl)cc1` (configuration not stated), -0.345; under `COC(=O)C(CC#Cc1ccc2c(c1)[C@]1(C(=O)N2)[C@H](C(=O)N2CCCCCCC2)[C@H]2C(=O)O[C@H](c3ccccc3)[C@H](c3ccccc3)N2[C@@H]1c1ccc(O)cc1)C(=O)OC`, -0.227.
For the compound `C=CCNC(=O)[C@@H]1[C@H]2C(=O)O[C@H](c3ccccc3)[C@H](c3ccccc3)N2[C@H](c2ccc(OCCO)cc2)[C@@]12C(=O)N(C(=O)OCCOC)c1ccc(C#CC3(O)CCCCCC3)cc12`, the composite z-score amounted to 0.326.
`CC(C)[Si]1(C(C)C)O[C@@H](c2ccccc2)c2cc(C3CC3)nc(-c3ccc(Oc4ccccc4)cc3)c21` displayed a composite z-score of -0.315.
For `[N-]=[N+]=NCc1ccccc1C[C@]1(C(=O)N2CCCCC2)N=C(c2ccc(OCCCO)cc2)O[C@H]1c1ccccc1CN=[N+]=[N-]`, the composite z-score amounted to 0.453.
In turn, `Cc1ccc(N2C(=O)c3ccccc3[C@@H](C(=O)NCC(F)(F)F)[C@@H]2c2ccc(CO)cc2)nc1` showed a composite z-score of -3.17.
Take `CC(C)N1CC=CC23O[C@@H]4/C=C\CCCOC(=O)C4[C@H]2C(=O)N(CCO)[C@@H]3C1=O` (some centres not stated): the composite z-score was determined as 0.225.
Regarding `O=C(NCC(F)(F)F)[C@@H]1c2ccccc2C(=O)N(Cc2ccccc2Cl)[C@H]1c1ccc(CO)cc1`, the composite z-score was -1.23.
For `C=CCNC(=O)[C@H]1[C@@H]2C(=O)O[C@@H](c3ccccc3)[C@@H](c3ccccc3)N2[C@@H](c2ccccc2OCCO)[C@]12C(=O)N(C(=O)OCCOC)c1ccc(C#CCC(C(=O)OC)C(=O)OC)cc12` the value was 0.779.
As to `C[C@@H]1C=CCC(=O)OC[C@H]2O[C@@H](C=C[C@@H]2O)[C@H](C)C=CCC(=O)OC[C@H]2O[C@H]1C=C[C@@H]2O`, the composite z-score is 1.75.
Regarding `Cc1ccc(S[C@]2(C(=O)NCCN3CCOCC3)CC(=O)N(C3Cc4ccccc4C3)[C@@H]2c2ccc(CO)cc2I)cc1`, the composite z-score was -1.21.
For `CC(C)CNC(=O)[C@@]1(C)c2ccccc2C(=O)N(Cc2ccc(OC(F)(F)F)cc2)[C@H]1c1ccc(CO)cc1`, the composite z-score was -1.43.
